In all, about 2,100 compounds went through this assay and about 770 (37%) were called active.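 The calls were made as follows: active = by-eye trace score of 1 for enhancers or -1 for inhibitors, so actives lie on both sides (some results past the limit were not filed as active); inactive = score 0, or 3 fluorescent, or 4 baseline rise.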 The list shows a part of the results.

This assay deals with G protein-activated inward rectifier potassium channel 2 (Homo sapiens) + G protein-activated inward rectifier potassium channel 1 (Homo sapiens) (UniProt P48051+P48549). Description: GIRK1/2 thallium flux modulators, retest, confirmation, cell-based, HEK293 rmGlu8/hGIRK1/2, FluoZin-2 (AID 623911). The note with it: HEK293 rmGlu8/hGIRK1/2, thallium flux FluoZin-2; actives lie on both sides; glutamate co-added at its EC20 level.
G protein-activated inward rectifier potassium channel 2 (Homo sapiens) + G protein-activated inward rectifier potassium channel 1 (Homo sapiens), sequence (P48051 whole entry, looked up): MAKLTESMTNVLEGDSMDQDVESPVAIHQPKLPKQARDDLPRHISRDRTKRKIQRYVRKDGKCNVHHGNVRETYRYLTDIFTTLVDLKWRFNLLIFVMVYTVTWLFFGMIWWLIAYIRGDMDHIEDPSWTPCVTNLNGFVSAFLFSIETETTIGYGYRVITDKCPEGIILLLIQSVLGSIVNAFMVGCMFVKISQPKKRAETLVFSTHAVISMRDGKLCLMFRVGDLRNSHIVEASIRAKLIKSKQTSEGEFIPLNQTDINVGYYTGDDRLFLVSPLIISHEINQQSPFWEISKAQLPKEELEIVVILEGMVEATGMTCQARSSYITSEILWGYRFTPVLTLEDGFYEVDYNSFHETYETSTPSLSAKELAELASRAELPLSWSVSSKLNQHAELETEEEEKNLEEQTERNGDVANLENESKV
G protein-activated inward rectifier potassium channel 2 (Homo sapiens) + G protein-activated inward rectifier potassium channel 1 (Homo sapiens), sequence (P48549 whole entry, looked up): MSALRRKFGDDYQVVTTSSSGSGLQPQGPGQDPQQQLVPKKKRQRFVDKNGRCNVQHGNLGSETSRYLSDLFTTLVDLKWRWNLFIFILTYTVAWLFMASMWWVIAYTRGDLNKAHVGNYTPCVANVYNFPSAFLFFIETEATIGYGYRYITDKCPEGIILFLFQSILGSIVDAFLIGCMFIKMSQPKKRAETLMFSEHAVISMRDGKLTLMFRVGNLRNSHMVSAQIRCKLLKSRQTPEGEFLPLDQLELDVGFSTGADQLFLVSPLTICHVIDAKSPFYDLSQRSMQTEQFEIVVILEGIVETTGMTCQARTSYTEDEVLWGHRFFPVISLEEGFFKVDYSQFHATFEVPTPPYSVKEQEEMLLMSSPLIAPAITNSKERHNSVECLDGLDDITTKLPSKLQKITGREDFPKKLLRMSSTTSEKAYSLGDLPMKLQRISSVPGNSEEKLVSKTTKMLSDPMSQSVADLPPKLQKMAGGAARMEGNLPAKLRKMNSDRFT
Regarding `CC(C)Oc1ccc(C2CC(=O)N(c3ccccc3)C2=O)cc1` (centres undefined), the manual score was 0 (inactive). Take `COC(=O)[C@H](CC(C)C)NC(=O)Nc1ccc2c(c1)OCCO2`: the manual score was 0 (inactive). With `CNc1nc(Cl)nc(NC(C)(C)C)n1`, the manual score is 0 (inactive).

In the case of `CCCn1c(=O)c2ccccc2n2c(SCCOc3ccccc3F)nnc12`, the manual score is -1 (active). Under `O=C(NC(NC(=S)Nc1ccc(Cl)cc1Cl)C(Cl)(Cl)Cl)c1cccc([N+](=O)[O-])c1` (centres undefined) stands 1 (active); under `COCCNCCOc1ccccc1-c1ccccc1`, -1 (active); under `O=C(CSc1nc(CCC2CCCC2)nc2ccccc12)NCc1ccc2c(c1)OCO2`, 1 (active). In the case of `Cc1ccc(NC(=S)NCc2ccccc2)cc1[N+](=O)[O-]`, the manual score was 1 (active).

Turning to `Cc1c(C(=O)NC(=S)Nc2ccccc2N2CCCC2)cccc1[N+](=O)[O-]`, the manual score was 0 (inactive). Under `O=C(Oc1ccccc1C(=S)N1CCCCC1)c1cc([N+](=O)[O-])cc([N+](=O)[O-])c1` stands -1 (active); under `CC(C)N(C(=O)CSc1ncnc2sc(-c3ccccc3)cc12)C(C)C`, 0 (inactive); under `Cc1cccc(-n2c(O)c(/C=N/NC(=O)c3ccccc3Cl)c3ccccc3c2=O)n1`, 0 (inactive). Under `O=C(NNC(=S)Nc1cccc(C(F)(F)F)c1)c1cccc(Cl)c1` stands 0.5 (inactive); under `COc1ccc(C(=O)NC(=S)N2CCC(C)CC2)cc1`, 1 (active); under `CC(/C=N/NC(=O)c1c(Br)cnn1C)=C\c1ccccc1`, 0.5 (inactive). Under `Cc1ccc(SC(C)C(=O)Nc2ccc(S(=O)(=O)N3CCOCC3)cc2)cc1` (centres undefined) stands 0 (inactive).

For the molecule `CCCn1nnnc1NC(=O)c1ccc2ccccc2c1`, the manual score is 1 (active).

Regarding `S=c1[nH]c2cc(Cl)ccc2s1`, the manual score was 1 (active). With `O=C(COc1ccccc1)NC(=S)Nc1cccc([N+](=O)[O-])c1`, the manual score was 1 (active). Under `NC(=O)c1noc(C(=O)N(CC(=O)NC2CCCC2)Cc2ccc3c(c2)OCO3)c1N` stands 0 (inactive). On to `CCc1ccc(/C=c2\s/c(=C\C(=O)C(C)(C)C)[nH]c2=O)cc1`, for which the manual score was 0 (inactive). Take `CCOC(=O)c1ccccc1NC(=O)CSc1nnc(COc2ccccc2C)n1C`: the manual score is -1 (active). Take `CCCCn1c(SCC(=O)/C(C#N)=C(\C)N)nc2ccccc2c1=O`: the manual score was 0.5 (inactive). To `O=C(c1ccccc1CCc1ccccc1)N1CCN(c2ccccn2)CC1` belongs -1 (active).

As to `CCOC(=O)C1=C(C)NC2=C(C(=O)C(C(=O)OCC)C(c3cccc(OC)c3)C2)C1c1ccccn1` (centres undefined), the manual score is 0 (inactive). Under `N[C@@H](Cc1ccccc1)c1nnc(SCc2ccccc2F)o1` stands 0 (inactive).

As for `Cc1ccc(NC(=O)CSc2nccn2C)cc1S(=O)(=O)N1CCOCC1`, the manual score is 0 (inactive).

For the molecule `Cc1cc2[nH]c(=O)c3ccccc3n2n1`, the manual score was 0 (inactive). On to `COc1ccc2nc(/N=C/c3c(C)[nH]n(-c4ccc(C)cc4C)c3=O)sc2c1`, for which the manual score was 1 (active). For `c1cn(C23CC4CC(CC(C4)C2)C3)cn1`, the manual score was -1 (active).

As to `COC(=O)c1sc(N2C(=O)C(O)=C(C(=O)c3ccc(C)o3)C2c2ccc(F)cc2)nc1C` (centres undefined), the manual score is 0 (inactive). For the molecule `COc1ccc(NC(=O)COC(=O)CC23CC4CC(CC(C4)C2)C3)c([N+](=O)[O-])c1`, the manual score was 0 (inactive).

Regarding `S=C(NCc1cccs1)Nc1cccc(Cl)c1`, the manual score was 1 (active).

Consider `O=C(NNC(=O)c1cccnc1SCc1cccc([N+](=O)[O-])c1)c1ccccn1`, for which the manual score was 0 (inactive).

For the molecule `CC(C)Cn1cnc2sc3c(c2c1=N)CCCC3`, the manual score was -1 (active). Under `Cc1ccc(-c2n[nH]c(=S)n2/N=C/c2ccc(C)s2)cc1` stands 0 (inactive); under `CCOc1ccc(C(=O)CN2CCN(S(=O)(=O)c3ccc(Br)cc3)CC2)cc1`, 0 (inactive). In the case of `C=C(C)C1CC=C(C)/C(=N/NC(=O)c2ccc(NC(=O)CCC)cc2)C1` (centres undefined), the manual score was 0 (inactive). Take `O=c1cc(CN2CCOCC2)nc(C2CC2)[nH]1`: the manual score was 0 (inactive). `CCN1c2ccccc2-c2nc3ccccc3n2C1c1ccco1` (centres undefined): the manual score was 0 (inactive). To `Cc1cccc(C)c1NC(=S)NC(=O)CCc1ccccc1` belongs 0 (inactive); to `O=C(CSc1nc(O)cc(=O)n1-c1ccccc1)N1CCCCC1`, 0 (inactive). Under `O=C(CCCCn1c(=O)c2ccccc2n(CC(=O)NC2CCCC2)c1=O)NCc1ccco1` stands 0 (inactive); under `Fc1cccc2sc(Nc3nnc(-c4ccco4)o3)nc12`, 1 (active). Consider `Cc1ccccc1C(=O)Nc1nc(=S)ss1`, for which the manual score was 0 (inactive). As for `O=C(Nc1nnc(-c2ccc(Cl)cc2)o1)c1ccccc1Br`, the manual score was 1 (active). To `O=S(=O)(Cc1ccccc1)N1CCc2ccccc21` belongs 3 (inactive); to `COc1ccc(OCCCN2CCCCCC2)cc1`, 0 (inactive).

Regarding `CC(Oc1ccc2ccccc2c1)C(=O)NNC(=S)NC(=O)c1ccco1` (centres undefined), the manual score is 1 (active).

With `Cc1ccc(S(=O)(=O)N/N=C/c2ccc(OC3CSC3)cc2)cc1`, the manual score is 0 (inactive).

Consider `CCc1c(O)nc(SCC(=O)Nc2ccc(OC)cc2)n(C2CCCCC2)c1=O`, for which the manual score is 0 (inactive). For `O=C(N/N=C\c1ccc(Cl)s1)c1cccs1`, the manual score is 1 (active). To `Clc1ccc(/C=N/Nc2nc(Cl)nc3ccccc23)cc1` belongs 0 (inactive); to `CCCCn1c(CN(Cc2ccccc2)Cc2ccccc2)nc2c1c(=O)n(C)c(=O)n2C`, -1 (active). Under `CC1CC(C)CN(C(=S)Nc2ccc(SC(F)F)cc2)C1` (centres undefined) stands 1 (active). As for `CN=C1c2c(-c3ccccc3)c3cc(OC)ccc3n2CCN1C`, the manual score is -1 (active). Under `COc1cccc(C(=O)NC(=S)Nc2ccc([N+](=O)[O-])cc2C)c1` stands 0 (inactive).

Consider `Cc1ccc(-n2nnnc2-c2nc3ccccc3s2)cc1`, for which the manual score is 0 (inactive).

Turning to `CC(C)(C)NC(=O)C(=O)NNC(=O)c1ccc(C(C)(C)C)cc1`, the manual score was 1 (active). Take `CC1=NN(c2ccccc2)C(=O)C1C(=O)c1ccc(Cl)cc1` (centres undefined): the manual score was 0.5 (inactive). Consider `CCOc1ccccc1C(=O)N1c2ccccc2Sc2ccccc21`, for which the manual score was -1 (active). Under `O=C1c2ccccc2C(Nc2ccc3c(c2)OCCO3)N1Cc1ccccc1` (centres undefined) stands -1 (active); under `COc1ccc(OCC(=O)NC(=S)Nc2ccc(N3CCOCC3)c(Cl)c2)cc1`, 0 (inactive). Under `N#C/C(=C\c1ccc(N2CCOCC2)o1)c1nc2ccccc2[nH]1` stands 3 (inactive); under `O=S(=O)(c1ccccc1)N1CCN(C(=S)Nc2ccc(F)cc2)CC1`, 0 (inactive); under `CCOC(=O)C1=C(C)NC(=O)NC1c1ccc(Br)o1` (centres undefined), 0 (inactive). To `C=CCn1c(=S)[nH]c2nc3c(cc2c1=O)CCCC3` belongs 1 (active); to `COc1ccc2c(c1)C(C)=CC(C)(C)N2C(=O)CNCc1ccc2c(c1)OCO2`, -1 (active).

As to `CC(/C=N/n1c(-c2ccccc2)n[nH]c1=S)=C\c1ccco1`, the manual score was 0 (inactive). To `CCOC(=O)Cc1csc(NC(=O)Nc2ccccc2)n1` belongs 1 (active); to `CC1CCN(C(C(=O)Nc2ccc3c(c2)OCO3)c2ccccc2)CC1` (centres undefined), -1 (active); to `CC(c1ccco1)N(C(=O)c1ccccc1NS(=O)(=O)c1cc([N+](=O)[O-])ccc1Cl)c1ccccn1` (centres undefined), 0 (inactive). To `COc1ccc(Cn2nnnc2C(c2ccc(F)cc2)N2CCN(C3CCCC3)CC2)cc1` (centres undefined) belongs -1 (active); to `CC(NC(=O)c1ccccc1NC(=O)CSc1nnnn1C)c1ccccc1` (centres undefined), 0 (inactive).

In the case of `O=c1c2cc(Cl)ccc2[nH]c(=S)n1Cc1cccs1`, the manual score was 0 (inactive). `CCSc1nnc(NC(=O)C(Cc2ccccc2)n2cccc2)s1` (centres undefined): the manual score was 0 (inactive). To `O=C(Nc1nnc(-c2ccc3c(c2)CCCC3)o1)c1ccc(Cl)cc1Cl` belongs 1 (active); to `O=C(Nc1nnc(-c2ccc(Cl)cc2)o1)c1nc2ccccc2s1`, 1 (active).

Consider `CCNC(=O)NC(=O)COC(=O)CCCSc1nc2ccccc2[nH]1`, for which the manual score is 0 (inactive). For the molecule `Oc1[nH]c2ccccc2c1N=NC(=S)NCC1CCCO1` (centres undefined), the manual score was 0.5 (inactive). To `COc1cccc(OCCc2c(C)n[nH]c2C)c1` belongs 0 (inactive). Take `O=C(CSc1nnc(-c2c[nH]c3ccccc23)n1-c1ccc(F)cc1)NCc1ccco1`: the manual score is -0.5 (inactive).

As for `O=C(NC(=S)N(CCc1ccccc1)CCc1ccccc1)c1ccco1`, the manual score is 1 (active). Under `Clc1ccc2c(c1)C(N1CCNCC1)Cc1ccccc1S2` (centres undefined) stands -1 (active); under `O=C(Nc1nc(-c2cc3ccccc3oc2=O)cs1)c1ccc(Br)o1`, 0 (inactive); under `CC1CC(C)CN(CCCn2c(=S)[nH]c3ccccc3c2=O)C1` (centres undefined), -0.5 (inactive). As for `Cc1cc2c(cc1C)NC(c1c(C)n(C)n(-c3ccccc3)c1=O)C1=C(CC(C)(C)CC1=O)N2` (centres undefined), the manual score is 3 (inactive).

`CCCCn1c(SCC(=O)NCc2ccco2)nc2ccccc2c1=O`: the manual score was 0.5 (inactive).

For `Cc1ccc(C)c(-n2nnnc2SCC(=O)Nc2cccc(-c3nnc4n3CCCCC4)c2)c1`, the manual score was 3 (inactive).

Regarding `CCNC(=S)N/N=C1\CCCCc2ccccc21`, the manual score is 4 (inactive). As for `COC(=O)c1sc(NC(=S)NC(=O)c2ccccc2)nc1C`, the manual score was 1 (active). Under `C=C(C)CNC(=S)N/N=C(\C)c1ccc(Cl)s1` stands 1 (active); under `CC1Oc2ccccc2C=C1/C=N/NC(=O)c1ccccc1` (centres undefined), 0 (inactive). With `O=C(NC(=S)N1CCN(c2ccc(Cl)cc2[N+](=O)[O-])CC1)c1cccs1`, the manual score was 1 (active). Under `CCN(C(=O)CSc1nc2ccccc2n1CCc1ccccc1)C1CCS(=O)(=O)C1` (centres undefined) stands 0 (inactive); under `Oc1ccc2ccc3cccc[n+]3c2c1`, 3 (inactive). Under `COc1ccc(C(C)n2c(C)c3c(C)nnc(C)c3c2C)cc1` (centres undefined) stands -1 (active). Under `Cc1ccc(C)c(OCC(=O)Nc2nc3ccc([N+](=O)[O-])cc3s2)c1C` stands 0 (inactive).

For `O=C(Cn1c(=O)[nH]c2ccsc2c1=O)NC1CCCCCC1`, the manual score is 0 (inactive). Under `O=C1CC(c2ccco2)Sc2nc3ccccc3n21` (centres undefined) stands 0 (inactive).

As to `O=C1CS/C(=N\C(=O)N2c3ccccc3Sc3ccccc32)N1`, the manual score is 0 (inactive). Under `COc1cc(NC(=O)CCn2c(=O)[nH]c3ccsc3c2=O)cc(OC)c1` stands 0 (inactive). Consider `FC(F)(F)c1cccc(NC(=S)NC2CCCC2)c1`, for which the manual score was 1 (active).

`CCn1c2ccccc2c2cc(/C=N/n3cn[nH]c3=S)ccc21`: the manual score is 0 (inactive).
